Screen size: about 310,000 compounds; about 14,000 (4.5%) showed an effect of 50% or more. Effects have a minus sign here. The sample holds strong results, similar compounds and a random draw of the others, so the mix is not that of the screen.
Molecular target: human ether-à-go-go-related gene (hERG) potassium channel (human, UniProt Q12809)
Assay: primary screen, population patch clamp on CHO cells stably expressing hERG; higher = less effect of the substance
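Note: peak tail current of the secondary pulse compared with the same well before compound.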

Chain of human ether-à-go-go-related gene (hERG) potassium channel (Q12809 whole entry, looked up): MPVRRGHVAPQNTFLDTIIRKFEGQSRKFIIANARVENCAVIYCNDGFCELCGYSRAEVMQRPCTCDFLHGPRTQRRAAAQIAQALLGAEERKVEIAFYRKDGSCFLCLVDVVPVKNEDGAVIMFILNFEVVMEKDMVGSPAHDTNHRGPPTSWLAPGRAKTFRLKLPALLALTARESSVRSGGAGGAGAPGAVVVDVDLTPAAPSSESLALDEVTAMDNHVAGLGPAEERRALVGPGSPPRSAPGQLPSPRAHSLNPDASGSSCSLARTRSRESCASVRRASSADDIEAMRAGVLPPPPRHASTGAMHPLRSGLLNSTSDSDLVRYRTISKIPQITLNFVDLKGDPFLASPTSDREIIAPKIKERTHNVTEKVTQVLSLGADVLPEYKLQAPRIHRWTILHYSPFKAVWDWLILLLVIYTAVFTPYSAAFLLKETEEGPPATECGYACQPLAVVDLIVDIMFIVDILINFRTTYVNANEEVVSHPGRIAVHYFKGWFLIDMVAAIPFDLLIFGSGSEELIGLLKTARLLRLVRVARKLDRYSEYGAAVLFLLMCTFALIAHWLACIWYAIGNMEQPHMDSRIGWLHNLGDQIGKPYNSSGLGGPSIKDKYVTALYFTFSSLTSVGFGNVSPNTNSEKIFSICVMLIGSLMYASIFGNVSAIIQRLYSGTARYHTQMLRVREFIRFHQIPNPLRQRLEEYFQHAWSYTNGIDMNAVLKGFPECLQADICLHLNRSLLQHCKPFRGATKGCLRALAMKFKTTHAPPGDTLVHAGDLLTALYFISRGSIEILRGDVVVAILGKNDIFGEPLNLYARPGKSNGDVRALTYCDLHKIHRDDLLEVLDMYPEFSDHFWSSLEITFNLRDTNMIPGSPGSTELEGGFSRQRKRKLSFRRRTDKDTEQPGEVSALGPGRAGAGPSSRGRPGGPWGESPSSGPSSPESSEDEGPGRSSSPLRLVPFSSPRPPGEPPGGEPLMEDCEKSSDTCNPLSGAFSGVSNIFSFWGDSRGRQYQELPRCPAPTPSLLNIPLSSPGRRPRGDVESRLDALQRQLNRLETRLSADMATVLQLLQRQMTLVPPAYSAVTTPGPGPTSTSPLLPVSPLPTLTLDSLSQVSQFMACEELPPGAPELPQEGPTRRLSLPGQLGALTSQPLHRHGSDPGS

SMILES	hERG current change (%, negative = inhibition) at 10uM [%]
CCOC(=O)c1c(NC(=S)Nc2ccc(OCC)cc2)sc2c1CCN(C)C2	-70.4
O=C(c1cc(-c2cccs2)nc2ccccc12)N1CCN(S(=O)(=O)c2ccccc2)CC1	-5.65
O=C1c2ccccc2C(=O)C12OC2c1cccc2ccccc12 (stereo not shown)	-69.2
COc1cccc(NC(=O)CSc2nc3c([nH]c4ccccc43)c(=O)n2C)c1	16.4
Cc1ccc(OCc2cc(C(=O)N3CCN(c4ccccc4)CC3)no2)cc1C	-0.317
Cc1[nH]nc(SCC(=O)N2CCCCCC2)c1[N+](=O)[O-]	3.4
O=C(NCc1ccncc1)c1cccc(F)c1	0.361
O=C(/C=C/c1ccc(Cl)c([N+](=O)[O-])c1)c1cccnc1	-6.3
Oc1ccc(Br)cc1CNn1cnnc1	13.9
COc1ccc(N2CC(C(=O)N/N=C/c3cc([N+](=O)[O-])ccc3O)CC2=O)cc1 (stereo not shown)	-8.45
COc1cccc(OC)c1C(=O)OCC(=O)N(c1ccccc1)C1CCCCC1	-4.4
CCOc1ccc(C(=O)Nc2nnc(SCC(=O)NCC3CCCO3)s2)cc1OCC (stereo not shown)	9.52
Cc1cc(Nc2ccc(C(=O)N3CCCCC3)cc2)c2cccc(C)c2n1	-23.5
CCOc1ccc(N2Cc3ccccc3C2)cc1	-2.48
Cc1ccc(-n2c(-c3ccccc3)c[n+]3c2CCC3)cc1.[Br-]	-50.7
Cc1c(NS(=O)(=O)c2ccc(NC3CCCC3)c([N+](=O)[O-])c2)c(=O)n(-c2ccccc2)n1C	-19.7
O=C(NCCCN1CCCC1)c1cc(Sc2ccc(F)cc2)nc2ccccc12	-74.1
O=C(COc1ccc(-c2ccccc2)cc1)N1CCN(C(=O)c2cccnc2)CC1	-57.9
CCc1ccc2c(CN(C)Cc3ccccc3OC)cc(=O)oc2c1.O=C(O)C(=O)O	-21.3
Cl.c1ccc(CNc2nc3ccccc3n2CCN2CCOCC2)nc1	-15.5
CN1CC(C(=O)c2ccc(Cl)cc2)C(c2ccccc2F)C1 (stereo not shown)	-46.5
NC(=O)c1ccccc1NCC(=O)c1ccc(Cl)cc1	16.4

SMILES	hERG current change (%, negative = inhibition) at 10uM [%]
Cc1cc(C)n2nc(C(=O)OCC(=O)N3C(C)CCCC3C)nc2n1 (stereo not shown)	21.5
CC(C)N1CCN(Cc2cccc3c2OCO3)CC1CCO (stereo not shown)	-0.928
O=C(CN1CCN(S(=O)(=O)c2ccc(Br)cc2)CC1)c1ccc(O)c(O)c1	-76.8
O=C(Nn1c(COc2ccccc2)nc2ccccc2c1=O)C(Cl)(Cl)Cl	9.26
COc1ccc(OC)c(S(=O)(=O)N2CCN(c3ccccn3)CC2)c1	-12.5
OCCCc1cn(-c2ccccc2)c2ccccc12	7.41
CCC(C)(C)C1CCc2[nH]nc(C(=O)NC(C)C)c2C1 (stereo not shown)	12.7
O=C(NCC(c1cccnc1)N1CCN(c2ccccc2)CC1)OCc1ccccc1 (stereo not shown)	-45.9
COc1cccc2c1OCC([C@@H]1C[C@H]3CN(Cc4cccc(Cl)c4)C(=O)[C@]34CCCN14)=C2	-45.2
COc1cc2nc(N(CCCN(C)C)C(=O)c3ccc(S(=O)(=O)N(C)C4CCCCC4)cc3)sc2cc1OC.Cl	-51.6
CCN(CC(=O)NCc1cccnc1)S(=O)(=O)c1ccc(OC)cc1	-28.3
CCC1CCCCN1CCCNC(=O)Cn1ncn2nc(-c3ccc(OC)cc3)cc2c1=O (stereo not shown)	-42.1
Cc1cccc(NC(=O)CSc2nc(=O)n(CCCN3CCOCC3)c3c2CCCC3)c1	-42.4
Cc1noc(C)c1S(=O)(=O)N1CCCC(C(=O)Nc2nccs2)C1 (stereo not shown)	-13.6
CCCCN1C(=O)C(=O)N(CC(=O)N2CCN(c3ccccc3)CC2)C1=O	3.67
CCN(C(=O)COC(=O)c1cn(-c2ccccc2)nc1-c1ccccc1)C1CCS(=O)(=O)C1 (stereo not shown)	-75.9
Nc1nc2ccccc2n1CCOc1ccccc1Cl	-3.5
Cc1cccc(NC(=O)CSc2nnc(C3CC3)n2CC2CCCO2)c1 (stereo not shown)	-14.9
CS(=O)(=O)N(CC(=O)NCCSCc1cccc(Cl)c1)c1ccccc1F	-20.2
CN(CC(=O)Nc1ccccc1Cl)C(=O)COC(=O)C1CCN(c2ccc(C(F)(F)F)cn2)CC1	-29.8
Cc1ccc(-c2cn(CCN)c(-c3ccc(Cl)nc3)n2)cc1	-21.7
CC(C)CC(NS(=O)(=O)c1cccc(C(=O)O)c1)C(=O)O (stereo not shown)	44.6

SMILES	hERG current change (%, negative = inhibition) at 10uM [%]
Cc1ccc(NC(=O)CSc2nc(=O)n(CCCN3CCOCC3)c3c2CCCC3)cc1	-45.5
COc1ccc2c(c1OC)C(=O)OC2c1c(O)n(C2CCCCC2)c(=O)[nH]c1=O (stereo not shown)	-68.8
COc1ccc(-c2nnc3n2CCCCC3)cc1	19.9
Cc1nc([N+](=O)[O-])cn1Cc1cccc2ccccc12	10.2
COc1ccc(C(C(=O)NC(C)(C)C)N(C(=O)CNC(=O)c2cccs2)c2ccc(NC(C)=O)cc2)cc1OC (stereo not shown)	10.4
Cc1cc(NC(=O)CSc2nc3c(sc4ccccc43)c(=O)n2CCc2ccccc2)n[nH]1	-19.6
COc1cccc(N2CCN(C(=O)c3ccc(CS(=O)c4ccc(Cl)cc4)o3)CC2)c1 (stereo not shown)	-42
Cc1cc(C(=O)Nc2nccs2)c2cc(F)ccc2n1	7.7
O=C(O)c1cc(-c2ccccc2)nn1CC1CC(c2cccc([N+](=O)[O-])c2)=NO1 (stereo not shown)	19.1
Cc1ccc(C)c(N2CCN(CCCNC(=O)Cn3c(=O)c4cccn4c4cccnc43)CC2)c1	-59.6
COCCN(C(=S)Nc1ccc(C(C)C)cc1)C(C)c1cccs1 (stereo not shown)	8.26
COc1ccc2c(COC(=O)CC3Sc4ccccc4NC3=O)cc(=O)oc2c1 (stereo not shown)	-44.1
CN1CCc2nc(SCC(=O)Nc3ccc(OC(F)(F)F)cc3)c(C#N)c(-c3cccs3)c2C1	-12.8
Cc1nccn1CCCNC(=O)CC1C(=O)NCCN1Cc1ccccc1C(F)(F)F (stereo not shown)	9.64
CCCn1c(N2CCN(CC(=O)Nc3ccc4c(c3)OCCO4)CC2)nc2ccccc21.Cl	-60.4
O=C(O)C(=O)O.c1ccc(CCN(Cc2ccccc2)C2CCN(C3CCCC3)CC2)cc1	-77
CCO[C@@H]1OC(C(=O)NCc2nc3ccccc3[nH]2)=C[C@H](c2ccccc2)[C@H]1CCCO	-25.4
Cc1ccc([C@@H]2C[C@H]3CN(Cc4cccc(Cl)c4)C(=O)[C@]34CCCN24)o1	-34.3
Cc1cc(N2CCC(C(=O)NCC3CC3)CC2)nc(-c2ccccc2)n1	-73.1
CC1Sc2ccc(S(=O)(=O)NCc3ccccc3)cc2NC1=O (stereo not shown)	1.74
NC(=O)COC(=O)c1ccc(-c2ccccc2)cc1	14.2
CCOC(=O)c1c(-c2ccc(OC)cc2)oc2ccc(OC(=O)N(C)C)cc12	10.1

SMILES	hERG current change (%, negative = inhibition) at 10uM [%]
COc1ccc(C(=O)C2CCCN(C(=O)CSC)C2)cc1OC (stereo not shown)	8.85
COc1ccc(-c2nc3ccccc3c(=O)n2-c2ccc(OC)cc2)cc1	-4.5
c1ccc(C2=Nn3c(nnc3-c3ccco3)SC2)cc1	-25.9
COc1ccc(OCC(O)Cn2c(=N)n(CCN3CCCCC3)c3ccccc32)cc1.Cl (stereo not shown)	-68.1
CCN(Cc1ccncc1)C(=O)c1cc(COc2ccc(F)cc2F)on1	-36
O=C(NCCN1CCc2ccccc2C1)Nc1ccc(F)cc1	-37.5
O=C(Nc1ccccc1)c1c(O)[nH]c(=O)[nH]c1=O	8.67
COc1ccccc1N1CCN(C(=O)Cn2c(=O)[nH]c3ccsc3c2=O)CC1	-1.18
O=C(Nc1ccccc1C(F)(F)F)N1CCN(c2ccc3nnc(-c4ccc(F)cc4)n3n2)CC1	-65.9
Cc1ccc(OCCOC(=O)c2nc3nccc(C)n3n2)cc1	-18.4
COc1ccc(NC(=O)CCOc2ccccc2)c(OC)c1	1.87
COc1ccc(CN2CCC(n3nccc3NC(=O)C3CC3)CC2)c(Cl)c1OC	-39.2
COc1ccc(-c2cn3cccc(C)c3n2)cc1F	-61.7
CC1CC1C(=O)OCC(=O)Nc1ccc2[nH]c(=O)[nH]c2c1 (stereo not shown)	2.94
COCCn1c(N)c(Sc2ccc([N+](=O)[O-])cc2)c(=O)[nH]c1=O	-46.5
CCOC(=O)c1cnc2c(cnn2C)c1NCc1ccc(OC)cc1	16
CCn1cc(C(=O)O)c(=O)c2cc(F)c(N3CCN(C(=S)NC(=O)c4ccccc4)CC3)cc21	13.7
Cc1ccc(/C(=C\CN2CCCC2)c2ccccn2)cc1.Cl	-55.4
Cc1ccc(CSCC(Nc2ccc(C(=O)O)cc2[N+](=O)[O-])C(=O)O)cc1 (stereo not shown)	6.66
O=C(CCN1C(=O)c2ccccc2C1=O)NCc1ccccc1	10.2
COc1ccc(-c2cc(=[NH+]c3cccc(C(=O)O)c3)c3cc(C)ccc3o2)cc1.[O-][Cl+3]([O-])([O-])[O-]	-0.536
C/C(=N\NC(=O)c1c(Br)c(C)nn1C)c1cccc(NC(=O)c2ccccc2C)c1	-4.71
